# Test results: PMC3218832
# Molecular target: T1, RELB subunit;p52 subunit (Homo sapiens;Homo sapiens, UniProt Q01201;Q00653 120-401;4-332)
# T1 sequence 1: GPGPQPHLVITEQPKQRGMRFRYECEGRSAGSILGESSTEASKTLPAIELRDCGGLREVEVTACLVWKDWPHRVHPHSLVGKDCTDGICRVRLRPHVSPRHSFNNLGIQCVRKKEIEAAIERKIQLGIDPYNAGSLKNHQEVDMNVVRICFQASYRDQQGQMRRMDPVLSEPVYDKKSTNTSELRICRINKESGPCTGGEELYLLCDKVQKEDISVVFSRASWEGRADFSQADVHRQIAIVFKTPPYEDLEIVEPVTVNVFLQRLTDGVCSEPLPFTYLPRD
# T1 sequence 2: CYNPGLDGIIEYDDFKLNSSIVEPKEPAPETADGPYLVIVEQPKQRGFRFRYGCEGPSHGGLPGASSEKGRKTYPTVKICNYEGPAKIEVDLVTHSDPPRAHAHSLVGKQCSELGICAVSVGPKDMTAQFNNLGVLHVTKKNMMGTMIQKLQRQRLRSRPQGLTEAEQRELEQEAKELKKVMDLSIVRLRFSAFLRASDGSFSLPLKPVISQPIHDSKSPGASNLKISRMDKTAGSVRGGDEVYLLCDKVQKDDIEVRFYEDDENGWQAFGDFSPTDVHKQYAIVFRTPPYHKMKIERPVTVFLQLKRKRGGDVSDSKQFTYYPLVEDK
# Assay: protein binding microarray; high values mean tight binding
# Settings: dsDNA, one strand shown
row,Sequence,binding signal
1,CGGGTTATCCC,0.698 z-score
2,CAAGGGGTCCT,-0.354 z-score
3,AGAAGGCCCCT,0.0992 z-score
4,GGGGTCGCCCC,1.61 z-score
5,CGAATTCTCCT,-0.835 z-score
6,AAGGGAATCCC,1.57 z-score
7,AAAAGGATCCT,-0.866 z-score
8,GAAGAGCCCCT,0.833 z-score
9,AAGGACGCCCT,-0.803 z-score
10,CGGATAATCCT,-1.08 z-score
11,CAGAGACCCCC,0.502 z-score
12,CAGAACCTCCT,-0.944 z-score
13,AAGAGGCCCCT,0.191 z-score
14,CAAGGAGCCCC,0.0984 z-score
15,AGAAGGGTCCC,-0.0866 z-score
16,AAAGAATTCCC,0.975 z-score
17,AAAAATCCCCT,2.88 z-score
18,AAATATCTCCC,0.153 z-score
19,CAATTTATCCT,-0.64 z-score

row,Sequence,binding signal
1,GGATGCGTCCT,-0.816 z-score
2,CAAATAATCCT,-0.846 z-score
3,AGGGATCTCCC,1.12 z-score
4,CAATTATCCCC,1.33 z-score
5,AAATACACCCC,0.566 z-score
6,AGGAAGCCCCC,1.07 z-score
7,GAAGGAACCCT,-0.793 z-score
8,AGAAACTTCCC,0.541 z-score
9,CGGTACATCCC,0.811 z-score
10,GAAATCGCCCC,0.759 z-score
11,AGATTATCCCT,0.392 z-score
12,GAATTAGTCCT,-0.767 z-score
13,AAAAGAATCCC,0.317 z-score
14,CGAGGCACCCT,-0.72 z-score
15,CAGAATTCCCC,2.21 z-score
16,AAGATGCCCCC,1.17 z-score
17,GAGAACTCCCC,0.794 z-score
18,GGGTACTCCCC,1.96 z-score
19,GAAAGAATCCT,-0.787 z-score

# Molecular target: C-Rel subunit;p50 subunit (Homo sapiens;Homo sapiens, UniProt Q04864;P19838 1-285;7-356)
# Assay: as above
# Settings: dsDNA, one strand shown
row,Sequence,binding signal
1,CGGGTTATCCC,0.306 z-score
2,CAAGGGGTCCT,-0.859 z-score
3,AGAAGGCCCCT,-0.139 z-score
4,GGGGTCGCCCC,0.866 z-score
5,CGAATTCTCCT,-0.873 z-score
6,AAGGGAATCCC,1.02 z-score
7,AAAAGGATCCT,-1.6 z-score
8,GAAGAGCCCCT,0.202 z-score
9,AAGGACGCCCT,-1.23 z-score
10,CGGATAATCCT,-0.945 z-score
11,CAGAGACCCCC,0.323 z-score
12,CAGAACCTCCT,-1.48 z-score
13,AAGAGGCCCCT,-0.344 z-score
14,CAAGGAGCCCC,0.121 z-score
15,AGAAGGGTCCC,-0.405 z-score
16,AAAGAATTCCC,1.54 z-score
17,AAAAATCCCCT,2.19 z-score
18,AAATATCTCCC,-0.0256 z-score
19,CAATTTATCCT,-1.1 z-score

row,Sequence,binding signal
1,GGATGCGTCCT,-1.72 z-score
2,CAAATAATCCT,-1.09 z-score
3,AGGGATCTCCC,0.678 z-score
4,CAATTATCCCC,1.2 z-score
5,AAATACACCCC,0.342 z-score
6,AGGAAGCCCCC,1.09 z-score
7,GAAGGAACCCT,-1.1 z-score
8,AGAAACTTCCC,0.576 z-score
9,CGGTACATCCC,0.0779 z-score
10,GAAATCGCCCC,0.842 z-score
11,AGATTATCCCT,0.0293 z-score
12,GAATTAGTCCT,-0.711 z-score
13,AAAAGAATCCC,0.495 z-score
14,CGAGGCACCCT,-0.919 z-score
15,CAGAATTCCCC,1.73 z-score
16,AAGATGCCCCC,1.03 z-score
17,GAGAACTCCCC,0.916 z-score
18,GGGTACTCCCC,1.45 z-score
19,GAAAGAATCCT,-1.22 z-score
